Assay results as given in PubChem BioAssay (NCI).
Values joined by “and” are separate entries in the source; they are usually repeats but may differ in a detail not shown here. Equal entries are not always repeated. About 83,000 compounds went through this panel and 20% of them were active in at least one assay; those are over-represented in the sample as a whole.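 Interpretation: 100, growth as untreated; towards 0, rising growth inhibition; 0, no net growth; 0 to -100, cell death. Compounds scoring below 10 were considered active.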 Values without a mark were called inactive. Active and inactive are the calls of the source.

How the values were obtained:
Assay in all cases: NCI-60 one-dose screen, 48 h (100 = growth as untreated, 0 = no growth, -100 = all killed)
Details in all cases: 10 µM unless noted
SR leukemia = test system: SR leukemia
RPMI-8226 leukemia = test system: RPMI-8226 leukemia
OVCAR-8 ovarian = test system: OVCAR-8 ovarian
OVCAR-5 ovarian = test system: OVCAR-5 ovarian
OVCAR-4 ovarian = test system: OVCAR-4 ovarian
SK-OV-3 ovarian = test system: SK-OV-3 ovarian
OVCAR-3 ovarian = test system: OVCAR-3 ovarian
HS 578T breast = test system: HS 578T breast
NCI/ADR-RES ovarian = test system: NCI/ADR-RES ovarian
IGROV1 ovarian = test system: IGROV1 ovarian

O=C(NNC(=O)c1ccc(OCc2nc3ccc(Cl)cc3[nH]2)cc1)Nc1ccc(Cl)c(Cl)c1
growth (SR leukemia): 69.3%
growth (RPMI-8226 leukemia): 102%
growth (OVCAR-8 ovarian): 24%
growth (OVCAR-5 ovarian): 83.8%
growth (OVCAR-4 ovarian): 64.5%
growth (SK-OV-3 ovarian): 77.1%
growth (OVCAR-3 ovarian): 82.7%
growth (HS 578T breast): 81.9%
growth (NCI/ADR-RES ovarian): 94.1%

O=C(COc1ccc(/C=C2/C(=O)Nc3ccc(Cl)cc32)cc1)Nc1ccc(Br)cc1
growth (SR leukemia): -35.7% (active)
growth (RPMI-8226 leukemia): 14%
growth (OVCAR-8 ovarian): -44.4% (active)
growth (OVCAR-5 ovarian): 3.15% (active)
growth (OVCAR-4 ovarian): -54% (active)
growth (SK-OV-3 ovarian): -57.8% (active)
growth (IGROV1 ovarian): -22.2% (active)
growth (OVCAR-3 ovarian): -64.8% (active)
growth (NCI/ADR-RES ovarian): -34% (active)

c1n[nH]cc1-c1nc2ccc3cn[nH]c3c2c2c1CCCC2
growth (SR leukemia): 74.5%
growth (RPMI-8226 leukemia): 85.3%
growth (OVCAR-8 ovarian): 89.2%
growth (OVCAR-5 ovarian): 89.9%
growth (OVCAR-4 ovarian): 96.1%
growth (SK-OV-3 ovarian): 96.8%
growth (IGROV1 ovarian): 66.5%
growth (OVCAR-3 ovarian): 109%
growth (NCI/ADR-RES ovarian): 88.7%

CS(=O)(=O)Nc1cccc(-n2c(COc3ccc(OC(F)(F)F)cc3)nc3ccccc32)c1
growth (SR leukemia): 68.3% and 83.2%
growth (RPMI-8226 leukemia): 76.7% and 98.1%
growth (OVCAR-8 ovarian): 93.1% and 110%
growth (OVCAR-5 ovarian): 124%
growth (OVCAR-4 ovarian): 84.9% and 104%
growth (SK-OV-3 ovarian): 76% and 95.4%
growth (OVCAR-3 ovarian): 107% and 112%
growth (HS 578T breast): 47.9% and 101%
growth (NCI/ADR-RES ovarian): 88.2% and 107%

COc1cc(CNC(=O)C[C@H](C)CCC=C(C)C)ccc1OCc1cn(-c2ccc(Cl)c(Cl)c2)nn1
growth (SR leukemia): 27.1%
growth (RPMI-8226 leukemia): 77.6%
growth (OVCAR-8 ovarian): 46.3%
growth (OVCAR-5 ovarian): 86.4%
growth (OVCAR-4 ovarian): 53.4%
growth (SK-OV-3 ovarian): 99%
growth (IGROV1 ovarian): 83.1%
growth (OVCAR-3 ovarian): 60.1%
growth (NCI/ADR-RES ovarian): 36.5%

Cc1ccc(C2CC(c3ccc(S(=O)(=O)NCCNc4nc(N(C)C)nc(N5CCOCC5)n4)cc3)=Nc3c(N)nc(N)nc3N2)cc1 (configuration not stated)
growth (SR leukemia): 1.45% (active)
growth (RPMI-8226 leukemia): 23.4%
growth (OVCAR-8 ovarian): 56.3%
growth (OVCAR-5 ovarian): 90%
growth (OVCAR-4 ovarian): 55.7%
growth (SK-OV-3 ovarian): 77.2%
growth (IGROV1 ovarian): 50.2%
growth (OVCAR-3 ovarian): 64.9%
growth (NCI/ADR-RES ovarian): 89.3%

COc1ccc(NC2=C(I)C(=O)C(C)=C(C)C2=O)cc1
growth (SR leukemia): 12.3%
growth (RPMI-8226 leukemia): 2.98% (active)
growth (OVCAR-8 ovarian): -19.2% (active)
growth (OVCAR-5 ovarian): 53.9%
growth (OVCAR-4 ovarian): -84.6% (active)
growth (SK-OV-3 ovarian): 91.8%
growth (IGROV1 ovarian): 15.3%
growth (OVCAR-3 ovarian): -17.1% (active)
growth (NCI/ADR-RES ovarian): -20% (active)

CN1CCN(CCS(=O)(=O)Nc2cc(-c3ccc4ncnc(Nc5ccc(F)c(Cl)c5)c4c3)cnc2Cl)CC1
growth (SR leukemia): -45.4% (active)
growth (RPMI-8226 leukemia): 75.2%
growth (OVCAR-8 ovarian): 22.4%
growth (OVCAR-5 ovarian): 16%
growth (OVCAR-4 ovarian): 32.3%
growth (SK-OV-3 ovarian): 3.06% (active)
growth (IGROV1 ovarian): -34.8% (active)
growth (OVCAR-3 ovarian): -31.7% (active)
growth (NCI/ADR-RES ovarian): 78.4%

COc1ccc2[nH]c(=O)c(CSc3ccccc3Nc3nccc(-c4ccc(C(F)(F)F)cc4)n3)cc2c1
growth (SR leukemia): -16.8% (active)
growth (RPMI-8226 leukemia): 4.65% (active)
growth (OVCAR-8 ovarian): 32.4%
growth (OVCAR-5 ovarian): 75.9%
growth (OVCAR-4 ovarian): 39.2%
growth (SK-OV-3 ovarian): 81.7%
growth (OVCAR-3 ovarian): 22.1%
growth (HS 578T breast): 42.5%
growth (NCI/ADR-RES ovarian): 10.5%

CNc1nc2ccccc2n2c(-c3ccc(O)c(O)c3)cnc12
growth (SR leukemia): 6.32% (active)
growth (RPMI-8226 leukemia): 9.2% (active)
growth (OVCAR-8 ovarian): 11.9%
growth (OVCAR-5 ovarian): 14.9%
growth (OVCAR-4 ovarian): 34.7%
growth (SK-OV-3 ovarian): 16.5%
growth (IGROV1 ovarian): 7.31% (active)
growth (OVCAR-3 ovarian): -5.33% (active)
growth (NCI/ADR-RES ovarian): 6.86% (active)

CCN1CCN(Cc2ccc(C(=O)Nc3cccc(Nc4ccc5c(OC)cccc5n4)c3)cc2C(F)(F)F)CC1
growth (SR leukemia): -35.1% (active)
growth (RPMI-8226 leukemia): -34.8% (active)
growth (OVCAR-8 ovarian): -66.1% (active)
growth (OVCAR-5 ovarian): -91.9% (active)
growth (OVCAR-4 ovarian): -53.1% (active)
growth (SK-OV-3 ovarian): -8.33% (active)
growth (OVCAR-3 ovarian): 4.54% (active)
growth (HS 578T breast): -16.4% (active)
growth (NCI/ADR-RES ovarian): -81% (active)

COc1cc(CNC(=O)C[C@H](C)CCC=C(C)C)ccc1OCc1cn(-c2ccccc2Cl)nn1
growth (SR leukemia): 48.5%
growth (RPMI-8226 leukemia): 47.6%
growth (OVCAR-8 ovarian): 49.8%
growth (OVCAR-5 ovarian): 93.1%
growth (OVCAR-4 ovarian): 33.3%
growth (SK-OV-3 ovarian): 83%
growth (IGROV1 ovarian): 87.1%
growth (OVCAR-3 ovarian): 83.6%
growth (NCI/ADR-RES ovarian): 24%

C[C@H](NC(=O)c1ccc2c(-c3ccc(C(F)(F)F)cc3)cccc2c1)c1ccccn1
growth (SR leukemia): 33.3%
growth (RPMI-8226 leukemia): 21.4%
growth (OVCAR-8 ovarian): 44.7%
growth (OVCAR-5 ovarian): 75.2%
growth (OVCAR-4 ovarian): 42%
growth (SK-OV-3 ovarian): 64%
growth (OVCAR-3 ovarian): 45.6%
growth (HS 578T breast): 53.2%
growth (NCI/ADR-RES ovarian): 32.5%
